Measured values reported in PubChem BioAssay AID687001 (Broad Institute, 2013).
Measured potencies and affinities stand elsewhere. Calls of active or inactive are those of the source.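 How the source made its calls: active means signal-lowering compounds whose fitted half-maximal concentration is at or below twice the top tested dose in every run; inconclusive means runs disagree, flat 30 to 70% inhibition, or poor curve fit; inactive means the rest.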

target: Protein S100-A4 (Homo sapiens) (UniProt P26447); assay: human S100A4 peptide interaction inhibition curves – biochemical, fluorescence polarization, cherry-picked hits, dose response (AID 687001); conditions: FP, S100A4/TAMRA-myosin IIA peptide binding; series mostly up to 11 µM
Sequence (P26447 whole entry, looked up): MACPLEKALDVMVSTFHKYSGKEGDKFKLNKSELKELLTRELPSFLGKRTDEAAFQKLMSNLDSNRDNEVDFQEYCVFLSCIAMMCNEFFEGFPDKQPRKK

outcome, inactive:
S=c1[nH]c(-c2ccccc2)cn1-c1ccccc1, Cc1ccc2[nH]c(=O)c3cc(C(=O)NCCC(C)C)sc3c2c1, O=C(O)CSc1c2c(nc3cc(C(=O)Nc4cccc(C(F)(F)F)c4)ccc13)CCCC2, O=C(/C=C/c1ccccc1)Nc1cc(S(=O)(=O)N2CCOCC2)ccc1N1CCOCC1, C[C@@H]1CN([C@H](C)CO)S(=O)(=O)c2ccc(C#C[C@@H](C)O)cc2O[C@@H]1CN(C)C(=O)C1CC1, COc1ccc(S(=O)(=O)N2CCCCC2)cc1NC(=O)CCOc1cc(C)ccc1C, Cc1cc2nnc(SCC(=O)NCC(c3ccccc3)N(C)C)n2c2ccccc12 (stereo unspecified), Cc1cc(=O)oc2c(C)c(OCC(=O)N3CCN(C(=O)C4COc5ccccc5O4)CC3)ccc12 (stereo unspecified), C[C@H](CO)N1C[C@H](C)[C@@H](CN(C)Cc2cccc(F)c2)Oc2ncc(C#C[C@@H](C)O)cc2C1=O, O=C(Cc1ccncc1)NCC[C@@H]1CC[C@@H](NC(=O)C2CCOCC2)[C@@H](CO)O1, CC(C)NC(=O)Nc1ccc2c(c1)C(=O)N([C@@H](C)CO)C[C@H](C)[C@H](CN(C)C(=O)c1ccncc1)OCCCC[C@H](C)O2
